Measured values as given in ChEMBL document CHEMBL3988442, “University of Dundee, Small-Polar-MMV Screening Library” (2021).
For part of these data: Potency and affinity values are given separately.

Assays:
Design in all cases: scale not given: direction of the effect not stated beside the values
[1] = target: Protein translocase subunit SecA (Escherichia coli (strain K12)) (UniProt P10408); experiment: Assay to Identify E. coli SecA ATPase Inhibitors; format: functional; conditions: 30 µM
[2] = target: T1, Ubiquitin-activating enzyme e1, putative (Leishmania donovani (strain BPK282A1)) (UniProt E9BSI1); experiment: Leishmania donovani Ubiquitin Activating Enzyme (LdE1); format: functional; conditions: 30 µM
T1 sequence (whole entry): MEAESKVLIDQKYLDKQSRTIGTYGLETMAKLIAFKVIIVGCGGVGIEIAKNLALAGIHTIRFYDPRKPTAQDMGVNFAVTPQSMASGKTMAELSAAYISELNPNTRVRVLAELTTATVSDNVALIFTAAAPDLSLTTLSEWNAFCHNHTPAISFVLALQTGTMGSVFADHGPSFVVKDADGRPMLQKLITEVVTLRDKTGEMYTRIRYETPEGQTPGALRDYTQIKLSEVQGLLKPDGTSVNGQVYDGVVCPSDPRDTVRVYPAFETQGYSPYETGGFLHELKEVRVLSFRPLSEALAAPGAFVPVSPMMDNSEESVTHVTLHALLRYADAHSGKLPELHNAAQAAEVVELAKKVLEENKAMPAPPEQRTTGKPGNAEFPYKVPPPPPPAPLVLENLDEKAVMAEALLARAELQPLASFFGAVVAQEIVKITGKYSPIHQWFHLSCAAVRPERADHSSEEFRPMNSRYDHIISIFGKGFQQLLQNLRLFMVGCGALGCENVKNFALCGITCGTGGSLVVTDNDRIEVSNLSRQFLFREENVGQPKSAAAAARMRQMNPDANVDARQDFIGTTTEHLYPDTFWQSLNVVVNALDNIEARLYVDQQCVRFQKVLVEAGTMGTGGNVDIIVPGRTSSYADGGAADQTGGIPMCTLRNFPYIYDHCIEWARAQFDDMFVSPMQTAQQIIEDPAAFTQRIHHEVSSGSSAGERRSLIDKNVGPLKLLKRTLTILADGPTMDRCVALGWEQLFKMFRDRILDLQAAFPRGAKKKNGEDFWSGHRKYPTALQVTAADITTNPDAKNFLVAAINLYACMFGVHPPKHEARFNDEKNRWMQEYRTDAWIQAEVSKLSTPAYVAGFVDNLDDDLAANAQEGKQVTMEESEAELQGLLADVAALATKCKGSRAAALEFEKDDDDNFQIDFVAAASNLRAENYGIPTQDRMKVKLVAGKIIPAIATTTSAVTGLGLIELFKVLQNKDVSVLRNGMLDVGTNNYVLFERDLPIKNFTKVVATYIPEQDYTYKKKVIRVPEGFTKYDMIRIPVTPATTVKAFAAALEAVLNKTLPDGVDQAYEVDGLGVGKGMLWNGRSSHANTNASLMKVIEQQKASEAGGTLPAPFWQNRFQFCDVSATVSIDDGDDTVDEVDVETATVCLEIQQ

[3] = target: AMP-activated protein kinase, AMPK (Homo sapiens) (UniProt P54646+O43741+P54619+Q9UGJ0+Q9Y478+Q13131+Q9UGI9); experiment: AMP-dependent Kinase enzyme assay. An in vitro enzyme assay that detects ADP turnover that is directly proportional to AMPK activity. This uses naive AMPK that is activated during the assay with MK-8722; format: functional; conditions: 30 µM
[4] = target: Sialic acid-binding Ig-like lectin 9 (Homo sapiens) (UniProt Q9Y336); experiment: Hs-Siglec9 ALPHAscreen SOP 20170721; conditions: 10 µM
Sialic acid-binding Ig-like lectin 9 (Homo sapiens), sequence (Q9Y336 whole entry): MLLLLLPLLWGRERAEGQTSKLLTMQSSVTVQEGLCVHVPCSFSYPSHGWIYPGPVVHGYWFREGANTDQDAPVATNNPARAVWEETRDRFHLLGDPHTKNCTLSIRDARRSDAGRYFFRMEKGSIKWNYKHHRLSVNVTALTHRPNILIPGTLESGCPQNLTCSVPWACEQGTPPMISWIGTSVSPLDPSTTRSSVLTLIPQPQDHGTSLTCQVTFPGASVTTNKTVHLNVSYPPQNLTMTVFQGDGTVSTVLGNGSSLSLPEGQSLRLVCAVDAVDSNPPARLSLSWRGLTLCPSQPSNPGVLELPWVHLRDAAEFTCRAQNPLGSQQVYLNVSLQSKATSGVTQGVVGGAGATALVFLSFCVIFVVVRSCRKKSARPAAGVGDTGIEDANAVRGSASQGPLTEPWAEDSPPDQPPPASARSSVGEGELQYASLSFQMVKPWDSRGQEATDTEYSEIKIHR

Trypanosoma cruzi = experiment: Trypanosoma cruzi phosphomannomutase and mannose-1-phosphate guanylyltransferase assay; format: functional; conditions: 10 µM
[5] = target: T2, Arginase-2, mitochondrial (Homo sapiens) (UniProt P78540); experiment: in vitro enzyme assay to detect the production of urea directly proportional to the activity of Arginase II; format: functional; conditions: 33.3 µM; note: in the data most compounds retested in dose-response had high values
T2 sequence (whole entry): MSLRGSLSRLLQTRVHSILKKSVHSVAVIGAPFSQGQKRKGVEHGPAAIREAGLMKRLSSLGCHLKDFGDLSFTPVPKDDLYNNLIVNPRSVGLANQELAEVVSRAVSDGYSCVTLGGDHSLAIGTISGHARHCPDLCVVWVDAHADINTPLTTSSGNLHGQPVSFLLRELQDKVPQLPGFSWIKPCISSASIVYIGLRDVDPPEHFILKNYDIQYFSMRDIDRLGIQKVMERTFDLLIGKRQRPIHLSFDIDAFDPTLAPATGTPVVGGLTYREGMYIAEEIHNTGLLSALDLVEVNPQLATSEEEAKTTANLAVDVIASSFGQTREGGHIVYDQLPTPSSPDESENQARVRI

[6] = target: T3, Proteasome subunit beta (Trypanosoma cruzi) (UniProt O96673); experiment: Trypanosoma cruzi proteasome chymotrypsin-like activity (TcProtChymo) assay.; note: in the data most compounds retested in dose-response had high values; format: functional; conditions: 9.37 µM
T3 sequence (whole entry): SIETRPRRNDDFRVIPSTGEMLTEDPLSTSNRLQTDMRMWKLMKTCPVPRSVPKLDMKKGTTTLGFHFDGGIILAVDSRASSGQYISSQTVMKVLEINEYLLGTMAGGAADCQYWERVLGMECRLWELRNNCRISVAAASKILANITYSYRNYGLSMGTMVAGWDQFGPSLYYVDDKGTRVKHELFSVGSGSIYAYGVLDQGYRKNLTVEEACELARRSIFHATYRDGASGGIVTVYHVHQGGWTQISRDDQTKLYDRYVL

Homo sapiens = organism: Homo sapiens; experiment: To identify inhibition of the IFN signalling (Jak-Stat) pathway via expression of an eGFP reporter gene under the control of an IFN-stimulated response element (ISRE) containing MxA promoter.; format: functional; conditions: 30 µM
[7] = target: T4, Tyrosyl-tRNA synthetase, putative (Trypanosoma cruzi (strain CL Brener)) (UniProt Q4DSP6); experiment: Trypanosoma cruzi tyrosyl tRNA synthetase (TcYRS) _High Tyrosine SOP; format: functional; conditions: 30 µM; note: in the data most compounds retested in dose-response had high values
T4 sequence (whole entry): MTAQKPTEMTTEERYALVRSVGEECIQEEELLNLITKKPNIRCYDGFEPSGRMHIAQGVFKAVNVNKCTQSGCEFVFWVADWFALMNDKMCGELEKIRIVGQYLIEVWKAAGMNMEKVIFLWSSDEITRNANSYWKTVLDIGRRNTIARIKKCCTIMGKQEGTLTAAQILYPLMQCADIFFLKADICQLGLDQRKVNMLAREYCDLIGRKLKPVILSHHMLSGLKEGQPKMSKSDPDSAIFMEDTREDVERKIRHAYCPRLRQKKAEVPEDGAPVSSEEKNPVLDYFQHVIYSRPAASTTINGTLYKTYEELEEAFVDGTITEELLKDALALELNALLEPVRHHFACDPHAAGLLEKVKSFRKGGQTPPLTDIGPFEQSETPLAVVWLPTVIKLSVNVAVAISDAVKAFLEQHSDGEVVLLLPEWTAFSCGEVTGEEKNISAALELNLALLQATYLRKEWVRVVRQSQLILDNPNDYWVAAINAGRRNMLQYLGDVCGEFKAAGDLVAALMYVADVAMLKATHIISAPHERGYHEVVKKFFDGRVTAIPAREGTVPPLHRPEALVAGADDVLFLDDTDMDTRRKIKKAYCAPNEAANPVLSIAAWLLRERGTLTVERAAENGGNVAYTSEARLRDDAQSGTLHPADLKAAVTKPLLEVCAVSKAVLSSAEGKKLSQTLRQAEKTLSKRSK

[8] = target: T4, Tyrosyl-tRNA synthetase, putative (Trypanosoma cruzi (strain CL Brener)); experiment: Trypanosoma cruzi tyrosyl tRNA synthetase (TcYRS) SOP; format: functional; conditions: 30 µM
[9] = target: Chromo domain-containing protein 1 (Saccharomyces cerevisiae (strain ATCC 204508 / S288c) (Baker's yeast)) (UniProt P32657); experiment: ScCHD-1 Enzyme Inhibition Assay; format: functional; conditions: 30 µM; note: in the data most compounds retested in dose-response had high values
Chromo domain-containing protein 1 (Saccharomyces cerevisiae (strain ATCC 204508 / S288c) (Baker's yeast)), sequence (P32657 whole entry, the tested form may be a part): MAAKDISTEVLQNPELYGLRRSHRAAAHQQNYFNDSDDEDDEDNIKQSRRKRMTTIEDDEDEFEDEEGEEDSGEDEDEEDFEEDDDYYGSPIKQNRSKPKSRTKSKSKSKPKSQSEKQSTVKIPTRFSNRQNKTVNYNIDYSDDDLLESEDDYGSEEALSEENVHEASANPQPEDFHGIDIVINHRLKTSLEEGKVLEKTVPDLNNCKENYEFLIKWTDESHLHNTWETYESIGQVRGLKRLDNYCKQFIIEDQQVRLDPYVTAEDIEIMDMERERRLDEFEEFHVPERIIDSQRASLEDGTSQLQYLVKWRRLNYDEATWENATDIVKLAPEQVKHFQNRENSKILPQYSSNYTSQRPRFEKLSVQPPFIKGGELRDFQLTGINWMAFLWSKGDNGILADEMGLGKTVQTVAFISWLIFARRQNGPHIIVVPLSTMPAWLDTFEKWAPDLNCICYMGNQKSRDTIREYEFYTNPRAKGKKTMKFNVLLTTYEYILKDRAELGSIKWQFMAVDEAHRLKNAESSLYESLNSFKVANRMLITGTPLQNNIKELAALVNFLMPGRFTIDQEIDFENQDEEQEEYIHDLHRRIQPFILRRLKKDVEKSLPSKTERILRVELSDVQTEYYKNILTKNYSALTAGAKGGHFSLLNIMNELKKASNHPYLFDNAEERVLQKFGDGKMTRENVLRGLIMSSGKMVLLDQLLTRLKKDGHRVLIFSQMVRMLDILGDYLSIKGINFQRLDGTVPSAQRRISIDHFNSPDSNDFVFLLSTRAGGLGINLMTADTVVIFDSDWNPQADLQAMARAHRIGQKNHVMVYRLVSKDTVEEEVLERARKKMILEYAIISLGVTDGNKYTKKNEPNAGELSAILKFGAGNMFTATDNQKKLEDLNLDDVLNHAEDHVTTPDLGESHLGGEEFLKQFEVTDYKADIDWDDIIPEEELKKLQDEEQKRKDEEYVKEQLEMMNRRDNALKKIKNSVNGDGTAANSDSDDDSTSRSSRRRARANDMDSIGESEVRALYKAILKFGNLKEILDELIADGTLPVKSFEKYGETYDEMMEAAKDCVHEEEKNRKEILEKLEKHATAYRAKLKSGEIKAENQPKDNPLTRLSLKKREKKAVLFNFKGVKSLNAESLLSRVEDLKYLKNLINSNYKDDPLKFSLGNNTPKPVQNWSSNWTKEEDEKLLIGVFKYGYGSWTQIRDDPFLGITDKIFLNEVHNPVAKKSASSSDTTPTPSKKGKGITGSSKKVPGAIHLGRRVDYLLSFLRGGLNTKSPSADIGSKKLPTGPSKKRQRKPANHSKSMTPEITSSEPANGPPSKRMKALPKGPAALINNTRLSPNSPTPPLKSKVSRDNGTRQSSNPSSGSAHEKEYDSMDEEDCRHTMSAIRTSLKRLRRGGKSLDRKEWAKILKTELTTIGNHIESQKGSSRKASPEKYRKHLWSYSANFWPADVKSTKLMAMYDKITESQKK

Protein translocase subunit SecA (Escherichia coli (strain K12)), sequence (P10408 whole entry): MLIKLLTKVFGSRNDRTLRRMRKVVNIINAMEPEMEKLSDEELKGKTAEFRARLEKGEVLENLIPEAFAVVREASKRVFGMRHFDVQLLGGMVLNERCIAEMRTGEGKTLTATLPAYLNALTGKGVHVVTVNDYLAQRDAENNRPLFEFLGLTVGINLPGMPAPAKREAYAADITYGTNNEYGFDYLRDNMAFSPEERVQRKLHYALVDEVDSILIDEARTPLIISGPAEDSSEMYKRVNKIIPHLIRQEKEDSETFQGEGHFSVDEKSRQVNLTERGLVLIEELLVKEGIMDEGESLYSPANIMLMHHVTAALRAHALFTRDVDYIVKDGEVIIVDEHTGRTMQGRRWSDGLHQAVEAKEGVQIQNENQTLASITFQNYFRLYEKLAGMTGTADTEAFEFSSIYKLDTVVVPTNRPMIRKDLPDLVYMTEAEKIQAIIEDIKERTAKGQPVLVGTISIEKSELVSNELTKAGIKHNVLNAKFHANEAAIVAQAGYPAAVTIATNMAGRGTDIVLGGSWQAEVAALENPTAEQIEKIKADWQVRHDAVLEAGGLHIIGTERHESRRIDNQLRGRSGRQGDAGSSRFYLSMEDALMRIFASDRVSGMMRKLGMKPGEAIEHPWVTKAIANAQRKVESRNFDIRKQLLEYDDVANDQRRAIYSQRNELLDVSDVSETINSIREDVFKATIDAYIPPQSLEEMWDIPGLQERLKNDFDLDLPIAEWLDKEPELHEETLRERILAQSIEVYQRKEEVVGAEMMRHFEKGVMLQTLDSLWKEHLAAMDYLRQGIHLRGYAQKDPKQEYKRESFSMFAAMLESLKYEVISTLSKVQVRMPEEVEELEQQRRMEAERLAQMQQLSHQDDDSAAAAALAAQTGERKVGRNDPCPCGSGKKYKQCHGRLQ

Row | SMILES | Percent Effect [1] [%] | Percent Effect [2] [%] | Percent Effect [3] [%] | Percent Effect [4] [%] | Percent Effect (Trypanosoma cruzi) [%] | Percent Effect [5] [%] | Percent Effect [6] [%] | Percent Effect (Homo sapiens) [%] | Percent Effect [7] [%] | Percent Effect [8] [%] | Percent Effect [9] [%]
1 | O=S(=O)(C1CC1)N1CCO[C@H]2[C@H](OCCN3CCCC3)CC[C@@H]21 | 0.18 | 18.7 | -5.59 | -6.26 | 5.6 | -62.2 | 9.74 | 17.6 | 5.21 | 20 | -11.8
2 | O=C(NCCc1c[nH]cn1)c1ccc2c(c1)C(=O)N(C1CC1)C2=O | -0.201 | 1.33 | 5.05 | 2.3 | -8.64 | 0.176 | 11.7 | -8.34 | 6.35 | 7.69 | -4.66
3 | O=C(NCC1CC1)[C@H]1C[C@@H]2CN(S(=O)(=O)Cc3ccccc3)C[C@H]1O2 | -3.04 | 10.7 | 12.2 | -8.26 | -6.5 | 2.56 | 9.25 | 12.3 | 0 | 1.28 | -3.45
4 | Cc1cc(CNC(=O)NC(C)c2ccc(N3CCOCC3)cc2)no1 (stereo unspecified) | -5.74 | 10.4 | -1.83 | 16.5 | 5.61 | -6.9 | 11.8 | -5.95 | 4.3 | 8.64 | -6.04
5 | Cc1cnn(CC2CCCN2Cc2cc(=O)n3ccccc3n2)c1 (stereo unspecified) | -4.27 | -2.7 | -0.318 | -1.03 | 2.05 | 2.73 | 16.7 | -16.2 | 7.53 | 8.64 | -4.06
6 | O=C([C@H]1CCCO1)N1CCCC2(CCN(Cc3ccncc3)C2=O)C1 (stereo partly specified) | -1.19 | 10.4 | 3.88 | -8.92 | -7.79 | 7.1 | 11.3 | 31.4 | 3.17 | 6.41 | -8.64
7 | Cc1cc(C)n(CC2CCCCN2Cc2cscn2)n1 (stereo unspecified) | -3.65 | 13 | -3.15 | 14.9 | -1.27 | 4.42 | 7.52 | 12.4 | 7.62 | 11.8 | -10.8
8 | Cc1csc(N2CCN(Cc3ccccn3)CC2C)n1 (stereo unspecified) | -3.15 | 5.48 | -20.3 | -2.48 | -2.74 | 0.909 | 13.3 | 19.9 | 9.68 | 12.5 | -2.29
9 | COc1ccnc(N2CCN(C(=O)CN3CCCC3=O)CC2)n1 | -4.51 | 18.4 | -5.08 | -0.685 | 2.52 | 2.88 | 7.02 | 2.97 | 8.37 | 25.9 | -11.5
10 | Cn1ccnc1CN1CCN(c2ccc(C#N)cc2F)CC1 | -4.37 | 21.6 | -10.5 | 15.7 | 3.44 | 4.25 | 11.1 | 17.8 | 6.93 | 23.2 | -6.24
11 | O=C(NCc1ccc(-n2cncn2)nc1)c1ccc2c(c1)CCO2 | -5.02 | 8.11 | -9.05 | 1.05 | 1.79 | -2.4 | -3.96 | 14.7 | 7.39 | 13.6 | -6.1
12 | Cc1nn(CC(=O)N2CCN(c3ccncc3)CC2)c(C)c1Cl | -3.26 | 10.5 | 1.94 | 4.31 | 1.66 | -18.9 | 12.6 | 16.3 | 5.32 | 15.6 | -7.63
13 | CSCC(=O)N1CCC2(CC1)c1ccccc1CC2O (stereo unspecified) | -1.39 | 18.2 | 10.7 | 2.45 | 2.26 | -4.14 | 18.5 | 5.92 | 5.38 | 11.1 | -3.92
14 | CN(Cc1cn2c(n1)CN(c1ncc(F)cn1)CC2)Cc1ccco1 | -3.08 | 13.3 | -4.28 | -1.26 | 0.197 | 4.89 | 20.7 | 1.67 | 9.57 | 21.8 | -5.99
15 | Cc1occc1C(=O)N1CCO[C@H]2[C@@H](Oc3ccccn3)CC[C@@H]21 | -1.87 | 0 | 5.36 | 1.56 | 0.984 | 0.699 | 9.25 | 5.34 | 3.19 | 3.85 | 4.85
16 | Cc1ccc(CN2CC[C@H]3OCC[C@@H](C(=O)NC4CC4)[C@@H]3C2)o1 | -6.72 | 5.41 | -20.2 | -9.85 | -4.01 | 1.59 | 7.75 | 11.3 | -1.08 | -2.56 | -0.126
17 | OC[C@H]1CC[C@]2(CC1)CN(Cc1ccccn1)Cc1ccccc1O2 | -1.22 | 1.35 | 15.4 | 4.6 | -3.56 | 1.16 | 1.25 | 5.31 | 5.38 | 3.9 | -8.96
18 | CN(C)CCCNC(=O)CNC(=O)N1CCc2c([nH]c3ccccc23)C1 | -6.34 | -1.33 | 20.1 | -2.5 | -2.16 | -10.4 | 9.06 | 13.6 | 1.06 | -5.13 | -6.13
19 | Cc1ncc(CN(C)CC2CCCN2c2cccnn2)s1 (stereo unspecified) | -4.33 | 1.27 | -16.7 | 0.813 | 3.79 | -0.645 | 25.6 | 0.297 | 9.38 | 2.53 | -37.9
20 | Cc1nn(C)c(C)c1C1CCCN1CCCc1nc2ccccc2o1 (stereo unspecified) | -7.27 | 8.11 | -11.9 | 17.9 | 5.38 | -10 | 8.47 | 13.8 | 11.3 | 23.5 | -12.9
21 | CC(=O)N1CCCC1c1cccc(Cc2ccccc2F)n1 (stereo unspecified) | -3.38 | -9.46 | 3.81 | -1.05 | -2.77 | -1.62 | -1.25 | 26.6 | -4.3 | -9.09 | 3.67
